# Results taken from PMC3218832.
# How the values were obtained:
# Assay in all cases: protein binding microarray; high values mean tight binding
# Conditions in all cases: dsDNA, one strand shown
# RELARELA (p65 homodimer) = RELARELA (p65 homodimer) (Homo sapiens, UniProt Q04206 1-307)
# p50p50 homodimer = p50p50 homodimer (Homo sapiens, UniProt P19838 7-356)
# p52p52 homodimer = biological target: T1, p52p52 homodimer (Homo sapiens, UniProt Q00653 4-332)
# T1 sequence: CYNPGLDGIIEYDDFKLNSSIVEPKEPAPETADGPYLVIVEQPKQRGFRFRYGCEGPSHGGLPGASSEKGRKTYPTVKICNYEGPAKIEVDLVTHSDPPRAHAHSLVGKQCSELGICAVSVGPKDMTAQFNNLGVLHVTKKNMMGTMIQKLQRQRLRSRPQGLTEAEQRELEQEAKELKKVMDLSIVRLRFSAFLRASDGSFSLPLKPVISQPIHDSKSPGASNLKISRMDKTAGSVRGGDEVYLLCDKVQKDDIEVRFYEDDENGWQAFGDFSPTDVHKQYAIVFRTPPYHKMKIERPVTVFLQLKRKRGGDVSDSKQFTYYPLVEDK
# [1] = biological target: RELA (p65) subunit of heterodimer;p50 subunit (Homo sapiens;Homo sapiens, UniProt Q04206;P19838 1-307;7-356)
# Sequence of RELA (p65) subunit of heterodimer;p50 subunit (Q04206 1-307, chain 1 of 2): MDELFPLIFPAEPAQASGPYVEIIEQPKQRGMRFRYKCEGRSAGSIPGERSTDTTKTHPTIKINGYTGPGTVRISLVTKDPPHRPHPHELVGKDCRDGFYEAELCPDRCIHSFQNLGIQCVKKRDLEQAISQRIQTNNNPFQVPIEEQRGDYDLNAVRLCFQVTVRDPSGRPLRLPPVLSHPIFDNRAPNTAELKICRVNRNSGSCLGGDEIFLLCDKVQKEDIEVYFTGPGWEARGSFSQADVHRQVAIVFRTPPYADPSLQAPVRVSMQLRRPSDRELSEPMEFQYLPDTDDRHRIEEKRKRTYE
# Sequence of RELA (p65) subunit of heterodimer;p50 subunit (P19838 7-356, chain 2 of 2): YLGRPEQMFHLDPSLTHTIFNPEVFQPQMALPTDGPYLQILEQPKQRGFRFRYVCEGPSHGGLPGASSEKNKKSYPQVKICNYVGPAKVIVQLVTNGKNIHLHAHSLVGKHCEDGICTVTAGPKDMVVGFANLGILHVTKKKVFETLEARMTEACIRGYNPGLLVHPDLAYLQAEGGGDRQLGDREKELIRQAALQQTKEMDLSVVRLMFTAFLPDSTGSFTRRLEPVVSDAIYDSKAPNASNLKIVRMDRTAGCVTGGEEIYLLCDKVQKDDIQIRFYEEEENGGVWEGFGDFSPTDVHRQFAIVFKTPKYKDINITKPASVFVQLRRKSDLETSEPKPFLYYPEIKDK
# [2] = biological target: RELA (p65) subunit of heterodimer;p52 subunit (Homo sapiens;Homo sapiens, UniProt Q04206;Q00653 1-307;4-332)
# RELB subunit;p50 subunit = RELB subunit;p50 subunit (Homo sapiens;Homo sapiens, UniProt Q01201;P19838 120-401;7-356)
# RELB subunit;p52 subunit = biological target: T2, RELB subunit;p52 subunit (Homo sapiens;Homo sapiens, UniProt Q01201;Q00653 120-401;4-332)
# T2 sequence 1: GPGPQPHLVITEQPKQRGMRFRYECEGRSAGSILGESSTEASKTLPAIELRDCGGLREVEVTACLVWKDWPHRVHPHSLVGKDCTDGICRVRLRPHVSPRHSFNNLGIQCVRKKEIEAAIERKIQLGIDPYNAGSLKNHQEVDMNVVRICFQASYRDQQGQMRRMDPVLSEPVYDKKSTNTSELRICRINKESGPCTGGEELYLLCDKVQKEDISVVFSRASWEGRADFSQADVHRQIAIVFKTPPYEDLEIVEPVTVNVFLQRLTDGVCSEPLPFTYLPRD
# T2 sequence 2: T1 sequence
# [3] = biological target: C-Rel subunit;p50 subunit (Homo sapiens;Homo sapiens, UniProt Q04864;P19838 1-285;7-356)
# [4] = biological target: T3, C-Rel subunit;p52 subunit (Homo sapiens;Homo sapiens, UniProt Q04864;Q00653 1-285;4-332)
# T3 sequence 1: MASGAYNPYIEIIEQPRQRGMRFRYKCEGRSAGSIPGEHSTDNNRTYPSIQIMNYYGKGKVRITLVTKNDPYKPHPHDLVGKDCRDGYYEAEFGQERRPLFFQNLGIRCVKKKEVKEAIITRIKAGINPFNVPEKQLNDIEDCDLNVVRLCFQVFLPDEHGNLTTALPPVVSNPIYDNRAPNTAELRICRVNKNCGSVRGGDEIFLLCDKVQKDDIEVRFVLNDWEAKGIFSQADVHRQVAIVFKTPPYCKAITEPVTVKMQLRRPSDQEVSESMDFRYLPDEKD
# T3 sequence 2: T1 sequence
# Sequence of RELARELA (p65 homodimer) (Q04206 1-307): as the sequence (Q04206 1-307, chain 1 of 2) above
# Sequence of p50p50 homodimer (P19838 7-356): as the sequence (P19838 7-356, chain 2 of 2) above
Sequence,binding signal (RELARELA (p65 homodimer)) [z-score],binding signal (p50p50 homodimer) [z-score],binding signal (p52p52 homodimer) [z-score],binding signal [1] [z-score],binding signal [2] [z-score],binding signal (RELB subunit;p50 subunit) [z-score],binding signal (RELB subunit;p52 subunit) [z-score],binding signal [3] [z-score],binding signal [4] [z-score]
GGGATGGCCCC,-0.135,0.31,1.6,0.79,1.15,0.678,0.614,0.492,0.746
GAATGAGCCCT,-1.06,-1.39,-0.606,-0.778,-0.989,-1.17,-0.969,-1.55,-1.02
AAGTTTCTCCC,0.793,0.601,0.198,0.383,0.17,0.576,0.357,0.423,0.189
AAGATGCCCCC,0.101,1.09,0.461,0.893,0.788,0.97,1.17,1.03,0.633
GAGAAAACCCT,0.625,0.495,0.559,0.373,0.499,0.0283,0.361,0.245,0.234
AGAAAATCCCT,1.08,1.27,1.8,1.28,1.37,1.49,1.61,1.12,1.62
CAAGTAATCCC,-0.158,-0.156,-0.0587,-0.365,-0.426,-0.117,-0.123,0.0809,-0.302
GGGATTCTCCC,2.28,0.737,2.84,1.59,2.15,2.01,1.67,1.41,2
CGGAGCGCCCT,-0.577,-1.84,-0.701,-0.94,-0.911,-1.13,-0.954,-1.21,-1.01
GAGGTTATCCT,-0.457,-0.539,-0.329,-0.899,-0.657,-0.734,-0.759,-1.3,-0.681
AAAGATGTCCC,0.336,0.646,0.345,0.492,0.185,0.741,0.487,0.497,-0.0919
GAAGTCTTCCC,0.246,-0.511,-0.37,-0.272,-0.339,-0.349,-0.537,0.175,-0.174
CGGGACCCCCT,-0.322,1.2,0.855,1.01,0.923,1.13,1.36,0.895,0.632
GAGAGGGTCCC,-0.00134,-0.361,-0.132,-0.312,-0.187,-0.0754,-0.109,-0.406,-0.351
GGGTTCGTCCC,0.22,0.238,1.59,0.186,1.09,0.251,0.438,0.489,0.747
CAAGTGGCCCT,-1.09,-1.71,-0.67,-0.961,-0.801,-0.596,-0.32,-1.14,-0.793
GGGGTCTCCCT,0.447,0.727,1.4,1.01,1.15,0.85,1.05,0.709,1.16
AAGTGGCCCCC,-0.634,0.242,-0.0278,-0.101,0.0039,0.173,0.29,0.101,0.0509
GGGTGTGTCCC,0.547,0.331,1.38,0.647,1.02,0.42,0.593,0.648,0.813
AGAAACGTCCT,-0.192,-1.17,-0.534,-0.997,-0.794,-0.947,-0.798,-1.13,-0.812
GGAGGACCCCT,-0.648,-0.192,-0.0995,0.108,0.173,-0.321,-0.0771,0,0.275
AAAGAAGTCCT,-0.118,-0.972,-0.456,-0.815,-0.873,-0.926,-0.875,-0.558,-0.645
AGGTATACCCT,-0.0429,-0.139,-0.102,-0.262,-0.241,-0.242,-0.17,-0.467,-0.258
CAATAAGTCCT,0.325,-1.39,-0.437,-0.836,-0.813,-0.817,-0.698,-0.578,-0.74
AAAGTCTCCCC,0.367,0.818,0.559,0.733,0.654,0.78,0.879,0.882,0.388
AGGATACCCCC,0.417,1.14,0.992,1.34,1.29,1.01,1.54,0.882,1.24
CGGGGCATCCT,-0.458,0.212,0.516,0.0241,0.306,0.179,0.34,0.188,0.458
GGATGTCCCCC,0.799,1.11,1.17,1.69,1.37,1.27,1.47,1.1,1.45
CGGAACGTCCC,1.16,0.116,0.505,0.933,0.956,0.184,0.327,0.44,0.748
GGGGATTCCCT,3.57,1.37,3.18,2.6,3.05,2.45,2.75,2.76,3.46
